# Test results reported in ChEMBL document CHEMBL1157539, “Thousands of chemical starting points for antimalarial lead identification” (Nature, 2010).
# Columns and labels:
# Type in all cases: functional
# Plasmodium falciparum [1] = assay: GSK_TCMDC: Inhibition of Plasmodium falciparum 3D7 in whole red blood cells, using parasite LDH activity as an index of growth. Test compounds present at 2uM
# Plasmodium falciparum [2] = assay: GSK_TCMDC: Inhibition of Plasmodium falciparum Dd2 in whole red blood cells, using parasite LDH activity as an index of growth. Test compounds present at 2uM
# HepG2 = assay: GSK_TCMDC: Percent inhibition of human HepG2 cell line. Test compounds present at 10uM.
SMILES,Inhibition (Plasmodium falciparum [1]) [%],Inhibition (Plasmodium falciparum [2]) [%],Inhibition (HepG2) [%]
Cl.c1ccc2c(c1)ncn2-c1ccnc(Nc2ccncc2)n1,89,80,0
c1ccc2[nH]c(-c3ccc(-c4ccc(CN5CCCCC5)cc4)s3)nc2c1,100,69,41
CN(C)c1ccc(-c2csc(C(=O)NC3CCN(Cc4ccc(C(C)(C)C)cc4)C3)c2)cc1.O=C(O)C(F)(F)F (stereo not given),99,50,26
COc1ccc(O)c(C(=O)c2cnc3c(c2)c(-c2ccc(F)cc2)c(C#N)c(=O)n3C)c1,92,14,7
Cc1cc(N[C@@H](Cc2ccccc2)C(=O)NCCCOC(C)C)nc(NCC2CCCCC2)n1.O=C(O)C(F)(F)F,94,25,17
O=C(Nc1cccc(-c2csc(-c3nc4ccccc4[nH]3)c2)c1)c1cc(=O)c2ccccc2[nH]1,98,39,41
COc1ccccc1C(C)NCC(=O)Nc1cc(C(F)(F)F)ccc1Cl (stereo not given),97,85,4
O=C1OC(c2cc3ccccc3n2S(=O)(=O)c2ccccc2)(c2cc3ccccc3n2S(=O)(=O)c2ccccc2)c2ccccc21,95,78,1
O=C(Nc1cccc(CN2CCCN(Cc3ccsc3)CC2)c1)c1ccc(-c2ccccc2)cc1.O=C(O)C(F)(F)F,90,11,30
COc1ccc2nccc([C@@H](O)CN3CCC(NCc4cc5ccccn5n4)CC3)c2c1.O=C(O)C(=O)O,99,18,7
N#Cc1ccc(-c2cnc3ccc(NCCc4cccnc4)nn23)cc1,99,81,27
COCCNC(=O)c1ccc(OC2CCN(Cc3ccc(F)c(F)c3)CC2)c(Cl)c1,88,73,8
CC(C)(C)Oc1ccc(NC(=O)c2ccccc2O)cc1,86,67,4
Cc1cccc2nc(-c3cccc(-c4cccc(NC(=O)Cc5c[nH]cn5)c4)c3)[nH]c12,100,100,32
COc1ccc2ncc(C)c(CCN3CCC(NCc4ccc5c(n4)NC(=O)CS5)CC3)c2c1.Cl,100,53,14
COc1ccc2nccc([C@@H](O)CN3CCC(NCc4ccc5c(c4)NC(=O)CS5)CC3)c2n1.O=C(O)C(=O)O,100,34,1
NC(CC1CC(=O)N1CC(=O)O)C(=O)O (stereo not given),95,0,56
COC(=O)c1ccc(CC(C)NCC(O)c2ccc(C(O)CNC(C)Cc3ccc(C(=O)OC)cc3)cc2)cc1.O (stereo not given),88,13,24
Cl.c1cc2[nH]c(CCCCc3nc4cc(C5=N[C@H]6CCCC[C@H]6N5)ccc4[nH]3)nc2cc1C1=N[C@H]2CCCC[C@H]2N1,90,88,5
CN(C)CCOc1ccc(N2CCN(CCCCNC(=O)c3ccc(NC(=O)c4ccc(Cl)cc4)cc3)CC2)cc1,99,98,13
COc1ccc2nccc(N/N=C/c3cccc([N+](=O)[O-])c3)c2c1,100,98,4
Br.N=C(N)c1ccc(C(=O)Nc2cccc(C(=N)N)c2)cc1,88,82,13
CSc1nc2nc(C)c(Cc3cccc(F)c3)c(C)n2n1,87,45,3
CC(=O)N1N=C(c2ccc(Cl)cc2)Sc2c1nc(C1CCCCC1)n2C(C)=O,100,67,1
O=c1c(NCCCN(Cc2ccc(F)cc2)c2ccccn2)c(NCc2cccnc2)c1=O,100,92,0
COc1ccc(-c2ccc(NC(=O)c3cccs3)cc2)cc1CN1CCCN(C)CC1.O=C(O)C(F)(F)F,100,30,31
O=C(Nc1cccc(OCCN2CCCC2)c1)Nc1ccc(Cl)c(Cl)c1.O=C(O)C(F)(F)F,98,22,3
CC(C)C[C@H](NC(=O)[C@H](Cc1ccccc1)NC(=O)CCN1C(=O)COc2ccc(C(=O)O)cc21)C(=O)NC(CC1CCCCC1)C(O)CC(=O)NCCCn1ccnc1.Cl.O (stereo not given in full),99,0,0
COc1cc2nc(SCCCC#N)n(C3CCCCCC3)c(=N)c2cc1OC,89,9,0
CCOc1c(C)cc(C(F)(F)F)cc1CNCCCNc1cc(=O)c2ccccc2[nH]1.Cl,97,1,0
